The term cell viability denotes a read-out of living cells in per cent, often relative to untreated cells.

Where a name gives a salt, the structure may show the parent alone.

In the assay the test system is OCI-AML2. Description: cell viability relative to vehicle control; higher = less cytotoxic. The note with it: 10 µM; SRSF2 genotype: wt/wt. The procedure, abridged:
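Screening covered the Selleck bioactive, kinase and epigenetic probe libraries, less identity-inconsistent compounds, on CRISPR-edited mutant clones and isogenic wild-type clones of four leukaemia lines. Cells, at 2000 per well in 50 µL medium, received a single 10 µM acoustically dispensed dose. After 48 h the supernatant was removed and CellTiter-Glo luminescence was read. Viability was analysed in Genedata Screener as percent of the on-plate vehicle control.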
In the case of `Cc1cc(C)c(-c2csc(NC(=O)c3ccccc3)n2)c(C)c1`, the cell viability stood at 27.5%.
Then `O=C(/C=C/c1ccc(O[C@@H]2O[C@H](CO)[C@@H](O)[C@H](O)[C@H]2O)cc1)c1ccc(O)cc1O` [Isoliquiritin], with 107%.
In the case of `COc1ccc(-c2oc3c(CC=C(C)C)c(O)cc(O)c3c(=O)c2O[C@@H]2O[C@@H](C)[C@H](O)[C@@H](O)[C@H]2O)cc1` [Baohuoside I], the cell viability amounted to 107%.
Turning to `CCCCCCCCCC(=O)N[C@@H](Cc1c[nH]c2ccccc12)C(=O)N[C@H](CC(N)=O)C(=O)N[C@@H](CC(=O)O)C(=O)N[C@@H]1C(=O)NCC(=O)N[C@@H](CCCN)C(=O)N[C@@H](CC(=O)O)C(=O)N[C@H](C)C(=O)N[C@@H](CC(=O)O)C(=O)NCC(=O)N[C@H](CO)C(=O)N[C@@H]([C@H](C)CC(=O)O)C(=O)N[C@@H](CC(=O)c2ccccc2N)C(=O)O[C@@H]1C` [Daptomycin], the cell viability stood at 103%.
Then `c1ccc2occc2c1` [2,3-Benzofuran], with 98.6%; and `O=C(O)CC(C(=O)O)n1c(O)c(C2=c3cc(Br)ccc3=NC2=O)sc1=S` (stereo not given), with 103%.
With `CCN1CCN(c2cc3c(cc2F)c(=O)c(C(=O)O)cn3C2CC2)CC1` [Enrofloxacin] the figure was 109%.
Then `COc1ccc2c(c1O)-c1c(O)c(OC)cc3c1[C@H](C2)[N+](C)(C)CC3` [Magnoflorine], with 107%; and `CC(=O)OCC(=O)[C@@]1(O)CC[C@H]2[C@@H]3CCC4=CC(=O)CC[C@]4(C)[C@@]3(F)[C@@H](O)C[C@@]21C` [Fludrocortisone acetate], with 119%.
With `NC(=O)NO` [Hydroxyurea (Cytodrox)], the cell viability is 108%.
Consider `Nc1ncnc2c1nc(Br)n2[C@@H]1O[C@@H]2COP(=O)(O)O[C@H]2[C@H]1O` [8-Bromo-cAMP], for which the cell viability is 93.2%.
As to `Cc1cccc(Nc2nc(-c3ccncc3)cs2)c1`, the cell viability worked out at 66.9%.
With `CC12CCC(CC1)C(C)(C)O2` [Eucalyptol] the figure was 103%; with `CCc1c(Cl)c(O)c(Cl)c(O)c1C(=O)O[C@H]1[C@H](O)[C@H](OC)[C@H](OC/C2=C\C=C\C[C@H](O)/C(C)=C/[C@H](CC)[C@@H](O[C@@H]3OC(C)(C)[C@@H](OC(=O)C(C)C)[C@H](O)[C@@H]3O)/C(C)=C/C(C)=C/C[C@@H]([C@@H](C)O)OC2=O)O[C@@H]1C` [Fidaxomicin], 100%; with `CO[C@H]1/C=C/O[C@@]2(C)Oc3c(C)c(O)c4c(O)c(c(/C=N/N5CCN(C)CC5)c(O)c4c3C2=O)NC(=O)/C(C)=C\C=C\[C@H](C)[C@H](O)[C@@H](C)[C@@H](O)[C@@H](C)[C@H](OC(C)=O)[C@@H]1C` [Rifampin], 105%.
Consider `COc1ccc(C2CNC(=O)C2)cc1OC1CCCC1` (stereo not drawn) [S-(+)-Rolipram], for which the cell viability came out at 103%.
Then `C#C[C@]1(O)CC[C@H]2[C@@H]3CCc4cc(OC5CCCC5)ccc4[C@H]3CC[C@@]21C` [Quinestrol], with 60.6%; and `COc1cccc2cc(-c3nc([C@H]4CC[C@H](C(=O)O)CC4)n4ncnc(N)c34)[nH]c12`, with 27.5%; and `O=C(/C=C/c1ccc(O)c(O)c1)c1ccc(O)cc1O` [Butein], with 77.8%.
Take `CN(C)c1ccc(C(=O)NCCCCCCC(=O)NO)cc1`: the cell viability was determined as 6.46%.
With `O=c1c2cc(O[C@@H]3O[C@H](CO)[C@@H](O)[C@H](O)[C@H]3O)c(O)cc2oc2cc(O)c([C@@H]3O[C@H](CO)[C@@H](O)[C@H](O)[C@H]3O)c(O)c12` [Neomangiferin] the figure was 97.7%.
With `O=c1[nH]c(=O)n([C@H]2C[C@H](O)[C@@H](CO)O2)cc1/C=C/Br` [Brivudine] the figure was 107%; with `Cc1c(C(=O)Nc2ccc(Oc3ccnc4[nH]cc(-c5ccccc5)c34)c(F)c2)c(=O)n(-c2ccc(F)cc2)n1C`, 35.5%; with `CC(=O)CCc1ccc(OC(C)=O)cc1` [Pherocon (4-(4-Acetoxyphenyl)-2-butanone)], 116%.
With `C[C@@H](N)[C@H]1CC[C@H](C(=O)Nc2ccncc2)CC1` the figure was 91.2%.
`COC(=O)C=Cc1ccc(O)c(OC)c1` [Ferulic acid methyl ester]: the cell viability turned out to be 104%.
Regarding `CN1C(N)=N[C@](C)(c2cc(NC(=O)c3ccc(F)cn3)ccc2F)CS1(=O)=O` [Verubecestat (MK-8931)], the cell viability was 97.1%.
For the compound `C[C@H]1O[C@@H](Oc2c(-c3cc(O)c(O)c(O)c3)oc3cc(O)cc(O)c3c2=O)[C@@H](O)[C@@H](O)[C@@H]1O` [Myricitrin (Myricitrine)], the cell viability was found to be 94.3%.
With `O=C(O)C1=CO[C@@H](O[C@@H]2O[C@H](CO)[C@@H](O)[C@H](O)[C@H]2O)[C@H]2[C@@H]1C=C[C@]2(O)CO` [Monotropein] the figure was 103%.
With `CNC(=O)[C@H](Cc1c[nH]c2ccccc12)NC(=O)[C@@H](CC(=O)NO)CC(C)C` [Ilomastat (GM6001, Galardin)] the figure was 112%; with `COC(c1ccccc1)(c1ccccc1)[C@H](Oc1nc(C)cc(C)n1)C(=O)O` [Ambrisentan], 105%; with `COc1ccc2c3c1O[C@H]1C[C@@H](O)C=C[C@@]31CCN(C)C2` [Galanthamine], 95%.
With `CCC(=O)O[C@@H]1CC(=O)O[C@H](C)C/C=C/C=C/[C@H](O)[C@H](C)C[C@H](CC=O)[C@H](O[C@@H]2O[C@H](C)[C@@H](O[C@H]3C[C@@](C)(O)[C@@H](OC(=O)CC)[C@H](C)O3)[C@H](N(C)C)[C@H]2O)[C@H]1OC` [Midecamycin] the figure was 97.4%; with `O=C(O)CCc1ccc(O)cc1O` [Hydroumbellic acid], 106%.
With `CCCn1/c(=N/C(=O)c2cccc(C(N)=O)c2)[nH]c2ccccc21` [Takinib], the cell viability was found to be 84.3%.
Then `Cc1cc(F)c(Nc2ncnc3cc(OCc4ccccc4)ccc23)cc1O`, with 81%; and `COc1ccc(NC(=O)c2ccc(C(=N)N(C)C)cc2)c(C(=O)Nc2ccc(Cl)cn2)c1` [Betrixaban maleate], with 76.5%.
Then `Cc1cn([C@H]2C=C[C@@H](CO)O2)c(=O)[nH]c1=O` [Stavudine], with 110%; and `O=C1/C(=C/c2cccs2)CC/C1=C\c1cccs1`, with 86%; and `CN1CC(=O)N2[C@H](c3ccc4c(c3)OCO4)c3[nH]c4ccccc4c3C[C@@H]2C1=O` [Tadalafil (Cialis)], with 108%.

Values taken from the supplement of paper PMC10981050.
